Out of some 350,000 compounds screened, about 1,200 (0.34%) were called active. Another 3% or so got no clear call; they are omitted. This is one part of a sample in which actives are shown more often than they occur. No cut-off for these calls is given here.

DNA repair nuclease/redox regulator APEX1 (Homo sapiens), sequence (P27695 whole entry): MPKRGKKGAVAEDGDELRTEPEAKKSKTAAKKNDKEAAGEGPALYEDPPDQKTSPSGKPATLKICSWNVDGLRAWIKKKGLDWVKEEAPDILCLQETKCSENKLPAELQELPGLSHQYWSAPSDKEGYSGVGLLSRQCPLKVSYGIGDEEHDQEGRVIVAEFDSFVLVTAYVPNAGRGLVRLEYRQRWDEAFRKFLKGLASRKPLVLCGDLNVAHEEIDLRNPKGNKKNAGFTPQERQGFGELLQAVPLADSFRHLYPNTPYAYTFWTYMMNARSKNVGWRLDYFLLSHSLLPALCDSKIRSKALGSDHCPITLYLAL

This assay has as its target DNA repair nuclease/redox regulator APEX1 (Homo sapiens) (UniProt P27695). As to the kind of experiment: qHTS Assay for Inhibitors of the Human Apurinic/apyrimidinic Endonuclease 1 (APE1). The format is functional.
Regarding `O=C(Cn1c(=S)[nH]c2ccccc2c1=O)N1CCN(c2ccc(F)cc2)CC1`, the Potency was 794 µM (active).
As for `CC(=O)OCC(NC(=O)C(Cc1c[nH]c2ccccc12)NC(=O)OC(C)(C)C)C1OC(n2cc(C)c(=O)[nH]c2=O)C(OC(C)=O)C1OC(C)=O` (stereo not drawn), the entry is “inactive”; as for `O=C(O)c1cc(-c2ccc(F)cc2F)ccc1O`, “inactive”.
